Screening results (PubChem BioAssay)
DT40 TDP1 CPT = qHTS for Inhibitors of human tyrosyl-DNA phosphodiesterase 1 (TDP1): qHTS in cells in presence of CPT; chicken DT40 Tdp1-/-;hTDP1 cells + 20 nM CPT, ATP luminescence, 48 h; Potency, µM (doses to about 46.2 µM), for the others: at the highest dose activity change, negative = growth inhibition, most hits filed as inhibitors; 420,000 compounds, 12% hits; AID 686979, 2013; further: nearly all actives have a fitted effect of over 55% in size
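Cell growth measured by CellTiter-Glo luminescence after a minimum 48 h, 37 C compound exposure with 20 nM CPT in Tdp1-knockout DT40 cells stably expressing hTDP1, seeded 400/well; qHTS titration format.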
KB-3-1 tox = qHTS assay for MDR1-selective chemotherapeutics: Primary screen using the parental adenocarcinoma cell KB-3-1; KB-3-1 viability, CellTiter-Glo ATP luminescence, 72 h; Potency, µM (highest dose often 46.1 µM), usual class: cytotoxic; 400,000 compounds, 1.4% hits; AID 1347075, 2019; further: nearly all actives have a fitted effect of over 60% in size
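Cytotoxicity measured as CellTiter-Glo luminescence after 72 h at 37 C. Compound titrations were pinned onto drug-naive KB-3-1 parental adenocarcinoma cells grown in DMEM with 10% FBS, and normalized data fitted to concentration-response curves.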
DT40 TDP1 no CPT = qHTS for Inhibitors of human tyrosyl-DNA phosphodiesterase 1 (TDP1): qHTS in cells in absence of CPT. DT40 Tdp1-/- hTDP1 cells, no CPT, ATP luminescence, 48 h. Potency, µM (highest dose often 46.2 µM), without a hit: at the top dose activity change, negative = growth inhibition, usual class: inhibitors. 420,000 compounds, 15% hits. AID 686978, 2013; further: nearly all actives have a fitted effect of over 55% in size
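Stably hTDP1-transfected Tdp1-null chicken DT40 cells were treated with library compounds minus camptothecin and grown for at least 48 hr at 37 °C, after which cellular ATP was quantified by luminescence.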
HT1080 IDH1KD tx = qHTS for induction of synthetic lethality in tumor cells producing 2HG: qHTS for the HT-1080-IDH1KD cell line. HT-1080 IDH1 knockdown viability, ATP luminescence, 48 h. Potency, µM (top dose mostly 46.1 µM), for inactives: at the highest dose activity, negative = toxicity, usual class: cytotoxic. 360,000 compounds, 2% hits. AID 686971, 2013;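 further: 0% = DMSO wells and -100% = cell-free medium wells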
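IDH1KD HT-1080 cells, 750/well, RPMI + 5% FBS; compound pinned after 2 h settling; 48 h, 37 °C; CellTiter-Glo luminescence; % activity normalised to DMSO and no-cell wells; curves fitted, classed by r2 and efficacy.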
KB-V1 MDR tox = qHTS assay for MDR1-selective chemotherapeutics: Primary screen using the drug-selected MDR subline cells KB-V1. KB-V1 MDR cells viability, CellTiter-Glo, 72 h. Potency, µM (doses to about 46.1 µM), most hits filed as cytotoxic. 400,000 compounds, 3.4% hits; further: nearly all actives have a fitted effect of over 60% in size
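Drug-selected KB-V1 cells, grown in DMEM lacking phenol red with 10% FBS, receive compound titrations; after three days at 37 degrees C, surviving cell ATP is quantified by CellTiter-Glo luminescence and responses normalized and curve-fitted.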
HT1080-NT tox = qHTS for induction of synthetic lethality in tumor cells producing 2HG: qHTS for the HT-1080-NT fibrosarcoma cell line. HT-1080-NT fibrosarcoma viability, CellTiter-Glo ATP luminescence, 48 h. Potency, µM (highest dose often 46.1 µM), without a hit: at the top dose activity, negative = less viability, most hits filed as cytotoxic. 360,000 compounds, 1.6% hits. AID 686970, 2013;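 further: NT is the 2HG producing partner of a matched IDH1 knockdown line; 0% = DMSO-treated cells and -100% = media-only wells without cells; nearly all actives have a fitted effect of over 55% in size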
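Read-out is CellTiter-Glo luminescence after 10 minutes at room temperature, following 48 hours' compound treatment of HT-1080-NT cells (750 cells/well, RPMI, 5% FBS, 37 degrees C).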
Numbers without * were called inactive; i = inactive; u = inconclusive; x = not tested or not shown. In the library only some 19% were active in any assay of this set; here they are far more common. The call rests on the fitted dose curve; in most records, active means well fitted curve in the direction sought with a large enough effect; inconclusive means small, poorly fitted or top-dose-only effect, or another doubt; inactive means no such curve, though single readings can be large; an effect the other way counts as inactive or inconclusive. Unless noted, on the % scale 0 is the no-effect control and ±100 the full control effect; potency means the concentration at half of the fitted maximal effect.

SMILES | DT40 TDP1 CPT | KB-3-1 tox | DT40 TDP1 no CPT | HT1080 IDH1KD tx | KB-V1 MDR tox | HT1080-NT tox
O=C(CCl)NC1CCCc2ccccc21 (configuration not stated) | 15µM* | i | 18µM* | u | u | u
COC(=O)[C@]12CCCCC=C1N(CCC1=CCCCC1)C(=O)[C@H](CC(=O)N1CCC(c3ccccc3)CC1)C2 | u | i | 16µM* | u | u | u
C=CCNC(=S)Nc1nc2c(cc1C(=O)OCC)CCCC2 | u | i | 23µM* | 3% | i | -13%
CC(C)c1ccc(C(=O)N2CCCN(C(=O)c3ccc(C(C)C)cc3)CC2)cc1 | -24% | i | 0% | -7% | i | -9%
O=C(c1cc(-c2ccccc2)on1)N(Cc1cccnc1)C(c1ccccn1)c1nc2ccccc2[nH]1 (configuration not stated) | u | i | u | u | u | -28%
Cc1ccc(C)c(NC(=O)C2CCN(c3nn4c(=O)cc(C)nc4s3)CC2)c1 | -15% | i | 0% | x | i | x
C[C@H]1CN([C@@H](C)CO)S(=O)(=O)c2ccc(Br)cc2O[C@@H]1CN(C)S(=O)(=O)c1ccccc1 | u | i | u | 0% | i | 4%
Cc1nn(C)c(C)c1CNC(=O)/C=C/c1ccccc1F | -21% | i | u | 3% | 18µM* | -1%
O=C(Nc1ccncc1)C1CCN(S(=O)(=O)c2ccc(Cl)cc2)CC1 | 23µM* | i | 16µM* | -1% | i | -7%
COc1ccc(S(=O)(=O)N2CCCOC2CNC(=O)C(=O)NCCCN2CCOCC2)cc1C (configuration not stated) | -7% | i | -2% | -2% | i | -11%
O=C1CC(c2ccc(F)cc2)CC2=C1C(c1ccc([N+](=O)[O-])o1)Nc1ccccc1N2 (configuration not stated) | u | i | 16µM* | -12% | i | -6%
Cc1cc(OC(C)C(=O)NCc2ccncc2)c2c(C)c(C)c(=O)oc2c1 (configuration not stated) | u | i | -28% | 6% | i | 8%
CC(C)Oc1ccccc1OCCN(C)C | -14% | i | -16% | 11% | i | 29%
CCOc1cc(N2CCOCC2)c(OCC)cc1NC(=O)CN1CCc2ccccc2C1 | 23µM* | i | 18µM* | -3% | u | -1%
C=CCn1c(=O)/c(=C/c2ccc(O)cc2)s/c1=C(/C#N)c1nnc2n1CCCCC2 | 18µM* | i | 23µM* | 18% | i | 2%
COc1ccc(Cl)cc1NC(=O)Cn1c(=O)oc2ccccc21 | 8% | i | u | 9% | i | 1%
Cc1csc[n+]1CC(=O)c1ccccc1 | -17% | i | -13% | x | i | x
Cc1cc(C)nc(N2CCN(c3ccc(F)cc3)CC2)n1 | -20% | i | 3% | 13% | i | 14%
Cc1cc(NC(=O)COC(=O)c2oc3c(ccc4ccccc43)c2C)no1 | u | u | 16µM* | 1% | u | 11%
CCCCOC(=O)c1cc(=O)[nH]c2ccc(C)cc12 | -6% | 15µM* | -21% | -3% | 18µM* | 1%
O=[N+]([O-])c1cc(-c2ccc(/C=N\n3cnnc3)o2)cc([N+](=O)[O-])c1 | 2% | i | -16% | -1% | i | -15%
COc1ccc(N2CCN(C(=O)c3cc4c(-c5cccc(OC)c5)nn(C)c4s3)CC2)cc1 | u | i | 15µM* | -9% | i | -14%
Cc1cc(OCC(=O)NCCc2nc3ccccc3[nH]2)cc(C)c1Cl | 12µM* | x | 12µM* | x | x | x
COc1cccc(-c2cc(C(=O)NCC3CCCO3)c3cc(C)cc(C)c3n2)c1 (configuration not stated) | 23µM* | x | 26µM* | 2% | x | 1%
O=C1Nc2cc(C(=O)NCCCN3CCOCC3)ccc2S/C1=C/c1cccc(Cl)c1 | u | i | u | 6% | i | 11%
SMILES | DT40 TDP1 CPT | KB-3-1 tox | DT40 TDP1 no CPT | HT1080 IDH1KD tx | KB-V1 MDR tox | HT1080-NT tox
COc1ccccc1NC(=O)Nc1nc(CC(=O)N2CCN(c3ccccc3OC)CC2)cs1 | 21µM* | i | 13µM* | -14% | u | -6%
CC(=O)c1ccc(Nc2nc(-c3sc(C)nc3C)cs2)cc1 | 2.1µM* | u | 1.8µM* | 2.9µM* | 12µM* | u
Cc1cc2oc(C(=O)Nc3cccc(-c4nc5ccccc5o4)c3)c(C)c2cc1C | u | i | u | x | i | x
CCC(=O)N(CC(=O)Nc1sc(C)c(C)c1C(N)=O)C1CCCC1 | 23µM* | i | 13µM* | 18% | u | 1%
Cc1csc(=O)n1CC(=O)OCC(=O)c1c(N)n(CC(C)C)c(=O)n(C)c1=O | u | i | 23µM* | -2% | i | -11%
Cn1nc(C(=O)NCCCN2CCCCC2)c2c1-c1ccccc1SC2 | u | i | u | 4% | i | -2%
Cc1ccc(-n2nc3c(=O)n(CC(=O)NC(C)CCc4ccccc4)nc(C)c3c2C)cc1 (configuration not stated) | u | i | 23µM* | -15% | u | -4%
CC(=O)c1cccc(NC(=O)c2ccc(-n3c(C)nnc3C)cc2)c1 | 5% | u | 0% | x | i | x
CCOc1ccc(CCNC(=O)Cn2nc(C)n3c(cc4occc43)c2=O)cc1OCC | -23% | i | -28% | x | i | x
CN(Cc1nc(-c2ccc(Cl)cc2)no1)C(=O)CCN1C(=O)[C@H]2CC=CC[C@H]2C1=O | -26% | i | -7% | 0% | u | 9%
Cc1cc(C)cc(OCC(=O)Nc2cccc3cccnc23)c1 | x | i | x | x | u | x
CCOC(=O)Cn1c(CN2CCN(c3ccc(OC)cc3)CC2)nc2c1c(=O)[nH]c(=O)n2C | -2% | x | -20% | x | x | x
CCOC(=O)CSc1nc(-c2ccc(C)cc2C)cc(-c2ccccc2)c1C#N | 4% | x | 2% | x | x | x
